Several values for one entry are separate records, joined by “and”; a condition that tells them apart may be missing. Identical values can stand only once. Records with an inconclusive call do not appear. Entries that show only a call come without a potency. Activity calls are given as the source filed them. Unless noted, the call rests on the fitted dose curve; in most records, active means well fitted curve in the direction sought with a large enough effect; inconclusive means small, poorly fitted or top-dose-only effect, or another doubt; inactive means no such curve, though single readings can be large; an effect the other way counts as inactive or inconclusive.
What was measured:
[1] = molecular target: Arylsulfatase A (Homo sapiens) (UniProt P15289); assay: qHTS screen for enhancers of Arylsulfatase A (ASA1): LOPAC Validation Assay (AID 720538); conditions: outcome: dose series up to 57.5 µM
Sequence of Arylsulfatase A (Homo sapiens) (P15289 whole entry, looked up): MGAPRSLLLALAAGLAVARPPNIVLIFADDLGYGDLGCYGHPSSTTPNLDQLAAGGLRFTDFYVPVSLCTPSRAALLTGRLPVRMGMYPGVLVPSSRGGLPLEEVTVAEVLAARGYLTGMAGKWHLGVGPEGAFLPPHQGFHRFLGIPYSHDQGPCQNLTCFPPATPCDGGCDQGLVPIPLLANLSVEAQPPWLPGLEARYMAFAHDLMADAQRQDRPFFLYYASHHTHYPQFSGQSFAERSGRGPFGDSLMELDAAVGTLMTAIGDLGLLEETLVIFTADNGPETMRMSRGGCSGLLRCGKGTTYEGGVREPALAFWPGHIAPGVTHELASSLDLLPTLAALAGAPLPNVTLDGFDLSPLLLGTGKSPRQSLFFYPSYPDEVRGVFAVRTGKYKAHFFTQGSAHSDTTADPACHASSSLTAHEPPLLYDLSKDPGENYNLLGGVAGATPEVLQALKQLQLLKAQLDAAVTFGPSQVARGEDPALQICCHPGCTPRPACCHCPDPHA
In short: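 First, ASA-I179S fibroblasts from an MLD patient adhered for 6 hrs. Next, compounds were added for 48h. Then pNCS substrate (0.5mM final) with lysis buffer reacted 14h at room temperature before NaOH stop and fluorescence measurement.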

[2] = qHTS for compounds that reverse cellular toxicity of Amyloid beta (A-beta) peptide in yeast: LOPAC Validation Assay (AID 720559)
In short: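 Activity is expressed relative to DMSO and an equimolar ferric chloride/clioquinol mix. Compounds were pinned into medium with A-beta-expressing yeast, grown 48 hr at 30 C, then read by absorbance at 600 nm.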

[3] = qHTS for Activators of Parkin Expression: LOPAC Validation Assay (FLuc Reporter) (AID 720573)
In short: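 A neuronal cell line harbouring FLuc and NLuc reporters behind the Parkin promoter was exposed to compounds for 24 h. Firefly luciferase signal, measured after 10 min with detection reagent, was scaled to DMSO and positive-control wells.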

[4] = molecular target: T1, Hexokinase-4 (Homo sapiens) + Glucokinase regulatory protein (Homo sapiens) (UniProt P35557+Q14397); assay: qHTS assay for inhibitors of recombinant human GCK-GKRP interaction: Diaphorase-coupled assay (AID 743205)
T1 sequence (P35557 whole entry, looked up): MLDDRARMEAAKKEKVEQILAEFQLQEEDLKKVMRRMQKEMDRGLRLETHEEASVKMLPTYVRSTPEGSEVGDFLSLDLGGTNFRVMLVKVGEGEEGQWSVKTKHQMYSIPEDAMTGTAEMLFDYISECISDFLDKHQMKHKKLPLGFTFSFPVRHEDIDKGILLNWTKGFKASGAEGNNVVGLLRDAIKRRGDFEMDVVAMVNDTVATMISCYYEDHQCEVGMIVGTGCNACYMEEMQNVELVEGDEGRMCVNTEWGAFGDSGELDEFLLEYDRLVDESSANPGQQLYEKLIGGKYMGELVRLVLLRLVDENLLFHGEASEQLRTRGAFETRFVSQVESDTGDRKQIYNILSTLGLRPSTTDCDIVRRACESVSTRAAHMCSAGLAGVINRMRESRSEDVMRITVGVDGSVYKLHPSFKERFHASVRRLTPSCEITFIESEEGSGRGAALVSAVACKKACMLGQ
T1 sequence (Q14397 whole entry, looked up): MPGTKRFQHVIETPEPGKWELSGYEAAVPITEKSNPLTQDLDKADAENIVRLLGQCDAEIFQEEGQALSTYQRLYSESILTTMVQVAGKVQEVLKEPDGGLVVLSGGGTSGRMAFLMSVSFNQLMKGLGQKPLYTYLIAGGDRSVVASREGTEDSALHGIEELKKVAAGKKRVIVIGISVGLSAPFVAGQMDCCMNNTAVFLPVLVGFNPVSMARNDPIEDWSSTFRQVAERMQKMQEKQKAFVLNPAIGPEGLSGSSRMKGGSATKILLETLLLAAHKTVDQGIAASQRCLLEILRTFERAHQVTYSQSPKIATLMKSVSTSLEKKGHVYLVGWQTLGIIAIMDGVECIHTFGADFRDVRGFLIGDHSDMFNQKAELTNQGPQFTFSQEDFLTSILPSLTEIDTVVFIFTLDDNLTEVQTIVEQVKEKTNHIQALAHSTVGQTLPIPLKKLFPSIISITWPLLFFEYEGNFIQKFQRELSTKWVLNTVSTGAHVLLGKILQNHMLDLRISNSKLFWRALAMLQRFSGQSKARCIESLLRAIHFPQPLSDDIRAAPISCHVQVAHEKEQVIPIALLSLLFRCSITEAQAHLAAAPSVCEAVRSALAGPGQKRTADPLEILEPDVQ
In short: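 Inhibitors of the GCK–GKRP complex relieve GKRP suppression of GCK, detected through a G6PDH–diaphorase cascade reducing resazurin. Human GST-GCK and FLAG-GKRP are used at 10 nM with 5 mM glucose and 0.4 mM ATP.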

[5] = molecular target: T1, Hexokinase-4 (Homo sapiens) + Glucokinase regulatory protein (Homo sapiens); assay: qHTS assay for inhibitors of recombinant human GCK-GKRP interaction: ADP-Glo assay (AID 743206)
In short: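 Pin-transferred compounds meet a 15 nM GST-GCK/15 nM FLAG-GKRP/2 uM S6P mix (dispense concentrations). ATP is then added to 0.4 mM final with 5 mM glucose, and the reaction runs 60 min at room temperature. ADP is quantified luminescently.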

[6] = molecular target: T1, Hexokinase-4 (Homo sapiens) + Glucokinase regulatory protein (Homo sapiens); assay: qHTS assay for inhibitors of recombinant human GCK-GKRP interaction: HTRF assay (AID 743207)
In short: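 Steps: dispense GCK–GKRP complex (5 nM each, GST- and FLAG-tagged) with 2 uM S6P; pin in compounds; add XL665/Eu-cryptate-labelled antibodies; incubate 60 min at room temperature; read time-resolved FRET at 665 and 615 nm.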

[7] = qHTS Assay for Identifying Gametocytocidal Compounds (AID 743244); further: potency means the concentration at half of the fitted maximal effect;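 on max response: actives lower the fluorescent signal which means gametocytes are killed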; conditions: P. falciparum 3D7 stage III-V gametocytes, alamarBlue, 72 h; max response: stronger effect = lower value
In short: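 In this qHTS viability screen, late-stage 3D7 gametocytes are incubated with compound for 72 h, then with alamarBlue for 24 h; reduced resorufin fluorescence marks killing.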

[8] = qHTS profiling of the MIPE4 collection as inhibitors of Plasmodium falciparum (3D7) proliferation (AID 743344; call rule not given here); conditions: P. falciparum 3D7 in erythrocytes, SYBR Green DNA fluorescence, 72 h; at 28.5 µM (top of the series) unless noted
In short: (§1)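 Parasite DNA was quantified by SYBR Green I fluorescence (ex 485, em 535 nm) after overnight lysis in saponin/Triton buffer at room temperature. Cultures at 0.3% parasitemia and 2.5% hematocrit were first exposed to compound for 72 h at 37 C; signals were normalised to artemisinin (0.29 uM) and vehicle wells.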

[9] = molecular target: Tyrosine-protein kinase Yes (Homo sapiens) (UniProt P07947); assay: qHTS for small molecule inhibitors of Yes1 kinase: Primary Screen (AID 686947); further: nearly all actives have a fitted effect of over 60% in size
Sequence of Tyrosine-protein kinase Yes (Homo sapiens) (P07947 whole entry, looked up): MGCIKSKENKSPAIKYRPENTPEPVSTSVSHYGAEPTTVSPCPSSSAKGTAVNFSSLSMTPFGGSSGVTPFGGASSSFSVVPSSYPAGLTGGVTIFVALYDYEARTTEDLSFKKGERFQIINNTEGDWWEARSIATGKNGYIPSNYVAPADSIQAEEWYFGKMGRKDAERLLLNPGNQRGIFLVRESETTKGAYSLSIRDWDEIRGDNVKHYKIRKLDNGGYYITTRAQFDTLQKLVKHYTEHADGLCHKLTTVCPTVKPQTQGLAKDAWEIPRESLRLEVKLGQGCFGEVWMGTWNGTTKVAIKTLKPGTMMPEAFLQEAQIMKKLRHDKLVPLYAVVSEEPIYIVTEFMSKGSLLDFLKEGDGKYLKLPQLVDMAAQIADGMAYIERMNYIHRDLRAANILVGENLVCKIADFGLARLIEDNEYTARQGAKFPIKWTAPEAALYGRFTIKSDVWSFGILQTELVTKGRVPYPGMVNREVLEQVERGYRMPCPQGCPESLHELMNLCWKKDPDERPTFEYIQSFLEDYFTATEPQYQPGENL
In short: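 ADP-Glo luminescence reports ADP formed by 4 nM Yes1 phosphorylating poly(E4Y) (0.3 mg/mL) with 0.1 mM ATP for 60 min at room temperature, following 20 min compound preincubation; normalised between DMSO wells with and without enzyme.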

[10] = qHTS for small molecule inhibitors of Yes1 kinase: Counter Assay (AID 686950);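 further: no kinase present so only ADP-Glo detection of a fixed ADP amount is tested; luminescence from ADP-Glo reporting ADP in a fixed ATP and ADP mixture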
In short: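 Measuring interference with ADP-Glo, the assay ran 60 min at room temperature on an ATP/ADP mix lacking enzyme. Values were normalized to ATP-plus-ADP (maximum) and ATP-only (minimum) DMSO controls.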

[11] = qHTS profiling for inhibitors of Plasmodium falciparum (3D7) proliferation (AID 743322);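 further: infected erythrocytes exposed to compound for 72 h before lysis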; conditions: P. falciparum 3D7 proliferation; at 28.7 µM (top of the series)
In short: as §1

[12] = qHTS profiling for inhibitors of Plasmodium falciparum (DD2) proliferation (AID 743323; call rule not given here); conditions: lower = more inhibition; at 28.7 µM (top of the series)
In short: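 Parasite DNA quantified by SYBR Green fluorescence (ex 485, em 535 nm) after saponin/Triton lysis and overnight dark incubation. Cultures: 0.3% parasitemia, 2.5% hematocrit, 72 h, 37 C; data scaled between DMSO and 0.29 uM artemisinin.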

[13] = qHTS profiling for inhibitors of Plasmodium falciparum (HB3) proliferation (AID 743324); conditions: Plasmodium falciparum HB3 blood-stage proliferation; at 28.7 µM (top of the series)
In short: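 SYBR Green fluorescence (485 ex/535 em) of lysed cultures, incubated overnight at room temperature in the dark, quantifies parasite DNA. Infected erythrocytes at 0.3% parasitemia and 2.5% hematocrit were exposed 72 h; values normalized to DMSO and 0.29 uM artemisinin controls.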

**Q.** With `CCN(CC)CC#CCOC(=O)C(O)(c1ccccc1)C1CCCCC1` (stereo not given) as the molecule, how does the outcome [1] read?
**A.** inactive

**Q.** And the outcome [2]?
**A.** inactive

**Q.** And the outcome [3]?
**A.** inactive

**Q.** What about the outcome [4] of the same molecule?
**A.** inactive

**Q.** What about the outcome [5] of the same molecule?
**A.** inactive

**Q.** What about the outcome [6] of the same molecule?
**A.** inactive

**Q.** What about the max response [7] of the same molecule?
**A.** -0.0303% (inactive) and 25.9% (inactive)

**Q.** And the parasite growth, % of DMSO control [8]?
**A.** 14.3%

**Q.** With `Cc1nnc(C(=O)NC(C)(C)c2nc(C(=O)NCc3ccc(F)cc3)c(O)c(=O)n2C)o1` as the molecule, how does the outcome [9] read?
**A.** inactive

**Q.** And the outcome [10]?
**A.** inactive

**Q.** And the max response [7]?
**A.** 3.93% (inactive)

**Q.** What about the parasite growth, % of DMSO control [8] of the same molecule?
**A.** 83.6%

**Q.** What does the source list for `CC1CC2C3CCC4=CC(=O)C=C[C@]4(C)[C@@]3(F)[C@@H](O)C[C@]2(C)[C@@]1(O)C(=O)CO` (stereo not given in full)?
**A.** outcome [1]: inactive; outcome [2]: inactive; outcome [3]: inactive; outcome [4]: inactive; outcome [5]: inactive; outcome [6]: inactive; max response [7]: 8.59% (inactive); parasite growth, % of DMSO control [8]: 85.2%

**Q.** Which outcome [1] does the source give for `CC(C)NCC(O)c1ccc(NS(C)(=O)=O)cc1` (stereo not given) here?
**A.** inactive

**Q.** And the outcome [2]?
**A.** inactive

**Q.** And the outcome [3]?
**A.** inactive

**Q.** And the outcome [4]?
**A.** inactive

**Q.** And the outcome [5]?
**A.** inactive

**Q.** And the outcome [6]?
**A.** inactive

**Q.** And the max response [7]?
**A.** -0.473% (inactive) and -8.06% (inactive) and 37.8% (inactive)

**Q.** And the parasite growth, % of DMSO control [8]?
**A.** 44.4%

**Q.** Which outcome [1] does the source give for `CC1=C(C(=O)O)N2C(=O)[C@@H](NC(=O)C(N)c3ccccc3)[C@H]2SC1` (stereo not given in full) here?
**A.** inactive

**Q.** And the outcome [2]?
**A.** inactive

**Q.** And the outcome [3]?
**A.** inactive

**Q.** And the outcome [4]?
**A.** inactive

**Q.** And the outcome [5]?
**A.** inactive

**Q.** And the outcome [6]?
**A.** inactive

**Q.** What about the max response [7] of the same molecule?
**A.** 7.37% (inactive)

**Q.** What about the parasite growth, % of DMSO control [8] of the same molecule?
**A.** 101%

**Q.** With `Cc1c(-c2ccc(O)cc2)n(Cc2ccc(OCCN3CCCCCC3)cc2)c2ccc(O)cc12` as the molecule, how does the outcome [9] read?
**A.** inactive

**Q.** What about the outcome [10] of the same molecule?
**A.** inactive

**Q.** Which results are given for `CC(C)C[C@H](NC(=O)[C@H](CCc1ccccc1)NC(=O)CN1CCOCC1)C(=O)N[C@@H](Cc1ccccc1)C(=O)N[C@@H](CC(C)C)C(=O)[C@@]1(C)CO1`?
**A.** outcome [9]: inactive; outcome [10]: inactive; Potency [7]: 11.8 nM (active); remaining parasite growth % (stronger effect = lower value) [11]: -0.503%; activity, percent of control [12]: -1.29%; remaining proliferation (% of control), lower = more inhibition [13]: 0.46%; parasite growth, % of DMSO control [8]: 5.1%
